The results in this text go back to PubChem BioAssay (Tox21).

Results filed as inconclusive are left out. Values without a mark were called inactive. Calls of active or inactive are those of the source. Calls follow the shape of the dose curve; as a rule, active = well fitted cell-killing curve with a large enough effect in the repeat runs; inconclusive = weak or mixed curves, or effect the other way; inactive = flat fitted curve, though single readings scatter.

A short description of test [1]: cAMP Responsive Elements (CRE) small molecule antagonists, cell-based qHTS assay: qHTS cell viability counter screen (AID 2060913). Also: nearly all actives have a fitted effect of over 40% in size. The method in brief: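 Viability of NKH477-stimulated (0.25 uM final) CRE-bla HEK293T cells is measured by CellTiter-Glo luminescence following 3 hrs compound exposure at 37 C.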
For orientation: Quantitative high-throughput screening tests each substance at several concentrations.

Test [2] is described as follows: cAMP Responsive Elements (CRE) small molecule agonists, cell-based qHTS assay: qHTS cell viability counter screen (AID 2060914). Also: nearly all actives have a fitted effect of over 50% in size. The method in brief:
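Luminescence read-out (CellTiter-Glo, 30 min RT) of ATP-based viability in CRE-bla HEK 293T cells, run in the same wells as the β-lactamase reporter assay after 3 h compound treatment at 37 °C.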
% is scaled to controls: 0 for no effect and ±100 for the full control effect; potency is read from the fitted curve at half-maximal effect.

On to `C=CCBr`, for which the Potency result in test [1] and in test [2] was “inactive” throughout.
Regarding `OCCOc1ccccc1`, the Potency result in test [1] and in test [2] was “inactive” throughout.
On to `CCCCCCCC(=O)Cl`, for which the Potency entry in test [1] and in test [2] was “inactive” throughout.
Regarding `CC(CC(C(N)=O)(c1ccccc1)c1ccccc1)N(C)C` (configuration not stated), the Potency result in test [1] and in test [2] was “inactive” throughout.
For the molecule `C=CCOCC1CO1` (configuration not stated), the Potency entry in test [1] and in test [2] was “inactive” throughout.
With `CN(C)C(=S)S`, the Potency entry in test [1] and in test [2] was “inactive” each time.
As to `CCCCc1ccccc1`, the Potency result in test [1] and in test [2] was “inactive” in each case.
With `Cn1cc(-c2ccccc2)c(=O)c(-c2cccc(C(F)(F)F)c2)c1`, the Potency entry in test [1] and in test [2] was “inactive” each time.
Regarding `CC(=O)[O][Pb]([c]1ccccc1)([c]1ccccc1)[c]1ccccc1`, the Potency in test [1] was 18 µM (active); in test [2], 24.3 µM (active).
The like results for `O=C/C=C/c1ccco1` were, in that order, “inactive” and “inactive”.
The like results for `C[C@@H](Oc1ccc(Cl)cc1Cl)C(=O)O` were, in that order, “inactive” and “inactive”.
Regarding `O=P(OCC(Br)CBr)(OCC(Br)CBr)OCC(Br)CBr` (configuration not stated), the Potency entry in test [1] and in test [2] was “inactive” throughout.
As to `Cc1ccc([N+](=O)[O-])[c]2c1[O][Hg]2`, the Potency in test [1] is 11.9 µM (active); in test [2] it was 18.8 µM (active).
The like results for `O=Cc1ccccc1` were, in that order, “inactive” and “inactive”.
Turning to `CCC/C=N/O`, the Potency result in test [1] and in test [2] was “inactive” throughout.
Consider `N#CCCO`, for which the Potency result in test [1] and in test [2] was “inactive” each time.
For the molecule `C[C@H]1O[C@H](OC2[C@@H](O)[C@@H](O)C(O)[C@H](O)[C@H]2O)[C@@H](N)C[C@@H]1N=C(N)C(=O)O` (some centres not stated), the Potency entry in test [1] and in test [2] was “inactive” throughout.
As to `CCCCCCCCCl`, the Potency result in test [1] and in test [2] was “inactive” in each case.
On to `N#CN=C1SCCN1Cc1ccc(Cl)nc1`, for which the Potency result in test [1] and in test [2] was “inactive” each time.
For `CC(C)(C)C(=O)C(Oc1ccc(Cl)cc1)n1cncn1` (configuration not stated), the Potency entry in test [1] and in test [2] was “inactive” each time.
On to `Cc1cc(Cl)ccc1O[C@H](C)C(=O)O`, for which the Potency entry in test [1] and in test [2] was “inactive” each time.
Take `C=CC(=O)OCC(C)O` (configuration not stated): the Potency result in test [1] and in test [2] was “inactive” throughout.
As to `CN(C)c1ccc(N)cc1`, the Potency entry in test [1] and in test [2] was “inactive” in each case.
For the molecule `CC(C)OS(C)(=O)=O`, the Potency result in test [1] and in test [2] was “inactive” throughout.
With `O=CNC(N1CCN(C(NC=O)C(Cl)(Cl)Cl)CC1)C(Cl)(Cl)Cl` (configuration not stated), the Potency entry in test [1] and in test [2] was “inactive” each time.
Turning to `O=C(NC(=O)c1c(F)cccc1F)Nc1ccc(Cl)cc1`, the Potency result in test [1] and in test [2] was “inactive” in each case.
Take `CCOP(=O)(OCC)Oc1ccc([N+](=O)[O-])cc1`: the Potency entry in test [1] and in test [2] was “inactive” in each case.
As to `Clc1ccccc1-c1nnc(-c2ccccc2Cl)nn1`, the Potency entry in test [1] and in test [2] was “inactive” in each case.
Turning to `CCOC(=O)CP(=O)(OCC)OCC`, the Potency entry in test [1] and in test [2] was “inactive” each time.
As for `N#Cc1ccc(O)cc1`, the Potency result in test [1] and in test [2] was “inactive” in each case.
As for `Nc1ccc(N=Nc2ccccc2)cc1`, the Potency entry in test [1] and in test [2] was “inactive” throughout.
Regarding `Cc1cc(Cl)ccc1OC(C)C(=O)O` (configuration not stated), the Potency result in test [1] and in test [2] was “inactive” throughout.
`CC(=O)/C=C/c1ccccc1`: the Potency entry in test [1] and in test [2] was “inactive” in each case.
For the molecule `S=C=NCCc1ccccc1`, the Potency result in test [1] and in test [2] was “inactive” throughout.
`Cc1ncc(C[n+]2csc(CCO)c2C)c(N)n1`: the Potency result in test [1] and in test [2] was “inactive” each time.
For the molecule `CC1CCC(C(C)C)C(OC(=O)c2ccccc2N)C1` (configuration not stated), the Potency is 47.9 µM (active) in test [1] and 53.7 µM (active) in test [2].
With `BrCC(Br)C1CCC(Br)C(Br)C1` (configuration not stated), the Potency entry in test [1] and in test [2] was “inactive” each time.
As for `CCCCCCCCC(=O)NCc1ccc(O)c(OC)c1`, the Potency result in test [1] and in test [2] was “inactive” in each case.
As to `CCOC(=O)c1ccccc1N`, the Potency result in test [1] and in test [2] was “inactive” throughout.
Regarding `CC[C@@H](CO)NC(=O)[C@@H]1C=C2c3cccc4[nH]cc(c34)C[C@H]2N(C)C1`, the Potency result in test [1] and in test [2] was “inactive” throughout.
As for `CCCN(CCC)c1c([N+](=O)[O-])cc(S(C)(=O)=O)cc1[N+](=O)[O-]`, the Potency entry in test [1] and in test [2] was “inactive” throughout.
Turning to `O=C(CCCN1CCC2(CC1)C(=O)NCN2c1ccccc1)c1ccc(F)cc1`, the Potency result in test [1] and in test [2] was “inactive” each time.
Regarding `CC(=O)C(Cl)(Cl)Cl`, the Potency in test [1] is 26.4 µM (active). Moreover, the Potency result in test [2] is “inactive”.
Consider `Nc1ccc(-c2ccc(N)c(Cl)c2)cc1Cl`, for which the Potency result in test [1] and in test [2] was “inactive” in each case.
`NNc1ccccc1`: the Potency result in test [1] and in test [2] was “inactive” throughout.
With `Cc1ccc2c(C)cccc2c1`, the Potency entry in test [1] and in test [2] was “inactive” in each case.
Regarding `CC(C)(C1CCC(O)CC1)C1CCC(O)CC1` (configuration not stated), the Potency entry in test [1] and in test [2] was “inactive” throughout.
Consider `CC(=O)Nc1ccc2c(c1)Cc1ccccc1-2`, for which the Potency entry in test [1] and in test [2] was “inactive” throughout.
Consider `Clc1c(Cl)c(Cl)c(Cl)c(Cl)c1Cl`, for which the viability change, negative = cytotoxic in test [1] was 2.46% [at 8.39 µM]. The activity change, negative = cytotoxicity in test [2] was 9.47% [at 8.39 µM].
The like results for `CC(=O)OCC1=C(C(=O)O)N2C(=O)[C@@H](N)[C@H]2SC1` were, in that order, -1.82% [at 18.9 µM] and 1.16% [at 18.9 µM].
In the case of `CC(N)=S`, the Potency result in test [1] and in test [2] was “inactive” in each case.
For `CCCC[N+]1(C)CCCCC1`, the Potency result in test [1] and in test [2] was “inactive” each time.
For the molecule `NCc1cccnc1`, the Potency result in test [1] and in test [2] was “inactive” in each case.
On to `CC1NCCOC1c1ccccc1` (configuration not stated), for which the Potency entry in test [1] and in test [2] was “inactive” throughout.
Consider `CCCC1CCCCN1` (configuration not stated), for which the Potency result in test [1] and in test [2] was “inactive” each time.
With `O=C(O)COc1nc(Cl)c(Cl)cc1Cl`, the Potency entry in test [1] and in test [2] was “inactive” in each case.
Regarding `CN(C)C1CCCCC1`, the Potency result in test [1] and in test [2] was “inactive” in each case.
`COC1=CC(=O)O[C@@H](CCc2ccccc2)C1`: the Potency entry in test [1] and in test [2] was “inactive” each time.
In the case of `O=[N+]([O-])c1cc(Cl)ccc1Cl`, the Potency result in test [1] and in test [2] was “inactive” in each case.
As for `C=CCCC#N`, the Potency entry in test [1] and in test [2] was “inactive” each time.
In the case of `CCCCCl`, the Potency entry in test [1] and in test [2] was “inactive” throughout.
Consider `CCOP(=S)(OCC)OC(Cl)C(Cl)(Cl)Cl` (configuration not stated), for which the Potency entry in test [1] and in test [2] was “inactive” in each case.
With `BrCCCCBr`, the Potency result in test [1] and in test [2] was “inactive” in each case.
`NC(=O)OCCCc1ccccc1`: the Potency result in test [1] and in test [2] was “inactive” throughout.
Regarding `CC(C)N(Cc1ccccc1)C(=O)C(C)(C)C`, the Potency result in test [1] and in test [2] was “inactive” each time.
`Nc1ccc(N=Nc2ccc(-c3ccc(N=Nc4c(S(=O)(=O)O)cc5cc(S(=O)(=O)O)c(N=Nc6ccccc6)c(O)c5c4N)cc3)cc2)c(N)c1`: the Potency entry in test [1] and in test [2] was “inactive” in each case.
`CCOC(=O)C1OC1(C)c1ccccc1` (configuration not stated): the Potency result in test [1] and in test [2] was “inactive” throughout.
Turning to `c1ccc(N=NNc2ccccc2)cc1`, the Potency entry in test [1] and in test [2] was “inactive” each time.
As for `ClCCN1CCOCC1`, the Potency result in test [1] and in test [2] was “inactive” each time.
For the molecule `COc1cc(CC(C)N)c(OC)cc1Br` (configuration not stated), the Potency result in test [1] and in test [2] was “inactive” each time.
Consider `[C-]1=CC=CC1.[Cl][Zr+2][Cl].c1cc[cH-]c1`, for which the Potency entry in test [1] and in test [2] was “inactive” throughout.
